Bioassay records: PubChem BioAssay, National Center for Advancing Translational Sciences (NCATS)
In the library only some 0.58% were active in any assay of this set; here they are far more common.
CtBP-E1A inh: qHTS Assay for Inhibitors of the CtBP/E1A Interaction | CtBP / adenovirus E1A interaction (AlphaScreen) | AlphaScreen GST-E1A/His-CtBP binding, 1536-well; active compounds read low | activity change, % (concentration not given with the values) | 340,000 tested, 0.49% active | AID 651724, 2012; in the data active = activity change below about -65%; inconclusive = mostly about -30% to -63%; also: % is scaled to controls: 0 for no effect and ±100 for the full control effect
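Steps: dispense buffer (Tris pH 8.0, NaCl 300 mM, TCEP 1 mM, BSA, Tween 20); add 5X protein mix (GST-E1A, His-CtBP, 125 nM each); pin 23 nL compound; 2 h at 37 °C, dark; add 5X beads (50 ug/mL); 1 h; read.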
Eya2 inh: qHTS Assay for Inhibitors of the Phosphatase Activity of Eya2; Protein phosphatase EYA2 (Homo sapiens), O00167; recombinant Eya2, OMFP fluorescence dephosphorylation (OMFP is methylfluorescein phosphate); Potency, µM (titrated, usually from 76.9 µM), for the others: top-dose activity, negative = inhibition, actives largely listed as inhibitors; 330,000 tested, 0.006% active; also: potency is read from the fitted curve at half-maximal effect; % is scaled to controls: 0 for no effect and ±100 for the full control effect
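Eya2 (0.2 uM) preincubated 10 min at ambient with compound, then OMFP substrate added at 50 uM; 10 min reaction in 50 mM HEPES pH 7.5, 50 mM NaCl, 5 uM MgCl2, 0.05% BSA, 1 mM DTT. Fluorescence read at Ex 485/Em 525 nm.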
Glioma ERSR ind: qHTS for Inducers of the Endoplasmic Reticulum Stress Response (ERSR) in Human Glioma: qHTS. U87-MG GRP78 promoter luciferase reporter, 16 h. 420,000 tested, 0.02% active. Potency, µM, inactives show at the top dose activation, usual class: activators; also: potency is read from the fitted curve at half-maximal effect; series mostly up to about 76 µM; % of control where 0% means no effect; nearly all actives have a fitted effect of over 35% in size
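Stably transfected U87-MG human glioma cells carrying a GRP78-based luminescent sensor were seeded at 1000 cells/well, pin-dosed with compounds and incubated 16 h. Luciferase reagent was then added, and end-point luminescence was read after 10 min at room temperature.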
Six1-Eya2 inh: qHTS Assay for Inhibitors of the Six1/Eya2 Interaction; 360,000 tested, 0.56% active; AlphaScreen GST-Six1/His-Eya2 binding, biochemical; active compounds read low; activity change, % (concentration not given with the values); AID 651725, 2012; Homeobox protein SIX1 (Homo sapiens) + Protein phosphatase EYA2 (Homo sapiens), …; in the data active = activity change below about -65%; inconclusive = mostly about -30% to -63%; also: % is scaled to controls: 0 for no effect and ±100 for the full control effect
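AlphaScreen with GST-Six1 and His-Eya2 (5X mix: 250 nM and 500 nM), glutathione donor and nickel acceptor beads; buffer 50 mM Tris pH 8.0, 300 mM NaCl, 1 mM TCEP; 1 h at 37 C in the dark.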
Numbers without * were called inactive; ? = inconclusive; . = no result shown. Unless noted, calls follow the shape of the dose curve; as a rule, active = well fitted curve in the direction sought with a large enough effect; inconclusive = small, poorly fitted or top-dose-only effect, or another doubt; inactive = no such curve, though single readings can be large; an effect the other way counts as inactive or inconclusive.

SMILES	CtBP-E1A inh	Eya2 inh	Glioma ERSR ind	Six1-Eya2 inh
O=C(NCCCN1CCOCC1)C(=O)N/N=C/c1ccccc1O	?	-7%	-2%	-75*
Oc1c(Cl)cc(Cl)c2cccnc12	-90*	1%	-6%	-90*
COC(=O)c1ccc(=O)c2nc3/c(=C/O)c(O)cc(=O)c3[nH]c12	-94*	2%	-5%	-89*
CC(C)(C)n1ncc2c(=O)n(Cc3ccc(-c4ccccc4C#N)cc3)cnc21	.	.	-1%	.
CCN(CC)S(=O)(=O)c1cccc(NC(=O)c2ccc(-n3nc(C)cc3C)cc2)c1	-70*	1%	-4%	-6
Oc1ccc(CN2CCC(Cc3ccccc3)CC2)c2cccnc12	?	1%	-1%	-73*
C=CCn1c(CNc2ccccc2)nnc1SCC(=O)N/N=C/c1ccccc1O	?	-5%	1%	-72*
c1ccc(-c2nnc(-c3ccccn3)nn2)nc1	-91*	.	-10%	-79*
COc1ccccc1NC(=O)CSc1ccc(-c2ccccn2)nn1	-90*	1%	0%	-89*
COc1ccc(CCNC(=O)c2ccc(CNc3nc(=S)[nH]c4ccccc34)cc2)cc1OC	-5	21%	-10%	3
COc1ccc(CC(N)c2csc(Nc3nc(C)cnc3C)n2)cc1 (centres undefined)	?	.	-2%	?
COc1ccccc1N1CCN(c2nc(CNC(=O)c3sc(C)nc3C)nc3ccccc23)CC1	.	.	-3%	.
Cc1ccc(C)c(CN2CCc3nnc(CNC(=O)c4cc(C)oc4C)n3CC2)c1	.	.	-4%	.
Cc1nn2c(-c3cccc(NC(=O)c4ccc(Cl)cc4)c3)nnc2c2ccccc12	.	.	-6%	.
Brc1cccc(CNCCSc2nnnn2-c2ccccc2)c1	.	.	0%	.
O=C(CN1CC(=O)Oc2ccccc21)NCc1ccco1	?	-6%	-2%	-72*
COc1ccccc1N=Nc1ccc(O)c2ncccc12	.	4%	0%	-70*
Cc1ccccc1-c1cc2c(c(OC3CCOC3)c1)OCCN(C(=O)Cn1cccn1)C2 (centres undefined)	.	.	2%	.
O=C(CN1C(=O)NC2NC(=O)NC21)N/N=C/c1ccccc1O (centres undefined)	-90*	-4%	-4%	-91*
CCOc1ccc2nc(NC(=O)c3ccccn3)sc2c1	?	4%	-9%	?
COc1ccc(N=Nc2ccc3ccccc3c2)c(O)c1	.	-7%	-3%	?
O=C(NNC(=S)NC(=O)c1cccnc1)c1ccc(Cl)cc1	-1	20%	7%	0
COc1cc2[nH]c(=S)nc(NC3CCCCCC3)c2cc1OC	-67*	16%	-4%	-71*
C/C(=N\NC(=O)C1COc2ccccc2O1)c1ccc(C)o1 (centres undefined)	-12	-12%	-1%	-3
CCC1CN(CCNC(=O)c2ccc(N3CCOCC3)cc2)Cc2cc(OC)ccc2O1 (centres undefined)	.	.	1%	.
SMILES	CtBP-E1A inh	Eya2 inh	Glioma ERSR ind	Six1-Eya2 inh
CN1CCN(C(c2cccnc2)c2ccc3cccnc3c2O)CC1 (centres undefined)	-81*	1%	-1%	-90*
CN(C)CCCNC(=O)c1ccc(/C=N/O)nc1	?	1%	-2%	?
NC(=S)N=Nc1c(O)cc(O)c2[nH]c(=O)ccc12	-3	.	-1%	-85*
Cc1oc(-c2ccccc2NC(=O)c2cccnc2)nc1CNC(=O)c1ccc(N(C)C)cc1	.	.	-5%	.
COc1ccc2nc(/N=C/c3c(C)[nH]n(-c4ccc(C)cc4)c3=O)sc2c1	?	-1%	1%	-76*
Cc1cnc(C)c(-c2cc(F)cc3c2OC(CNC(=O)Cc2c(C)noc2C)C3)n1 (centres undefined)	.	.	2%	.
Cc1sc2nc(SCC(=O)NCc3ccco3)n(C)c(=O)c2c1C	-1	-8%	-2%	-1
COc1ccc(NC(=O)C2CC(=O)OC23CCCCC3)cc1 (centres undefined)	4	0%	-4%	-4
CCOC(=O)/C=C/C(=O)Nc1ccc(-c2nnc3n2CCCCC3)cc1	-66*	9%	-1%	-12
